The values that follow come from PubChem BioAssay (EPA / NIEHS).

Records with an inconclusive call do not appear. Activity calls are given as the source filed them. The calls were made as follows, unless noted: active = hit-call score of the fitted dose curve at least 0.9, where 1 is the maximum; inactive = score below 0.9.

Test [1] addresses Glucocorticoid receptor (Homo sapiens) (UniProt P04150). As to the kind of experiment: ATG_GR_TRANS: Attagene TRANS-FACTORIAL HepG2 Assay for human Glucocorticoid Receptor (GR) (AID 2282978; active = hit-call score of the fitted dose curve at least 0.9, where 1 is the maximum;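 also: activators score as hits since higher reporter transcript over DMSO is fitted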). Particulars: HepG2 Attagene TRANS GR reporter, mRNA transcription. The method in brief:
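Fluorescent capillary-electrophoresis quantitation of reporter mRNA is the readout, taken 24 h after dosing human HepG2 cells carrying transiently transfected GAL4-UAS reporter units activated by chimeric NR-GAL4 fusions; activity scored as induction over DMSO.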

The target in test [2] is Bile acid receptor (Homo sapiens) (UniProt Q96RI1). As to the kind of experiment: ATG_FXR_TRANS: Attagene TRANS-FACTORIAL HepG2 Assay for Farnesoid X Receptor (FXR) (AID 2282979; active = hit-call score of the fitted dose curve at least 0.9, where 1 is the maximum;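 also: hits raise reporter mRNA above DMSO so AC50 marks FXR activation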). To be noted: HepG2 Attagene TRANS FXR-GAL4 reporter transcription. The procedure, abridged:
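Chimeric FXR-GAL4 activity in transiently transfected human HepG2 liver cells is scored as induction of reporter mRNA after 24 h of dosing. Detection uses RT-PCR with fluorescent labelling and capillary electrophoresis, with DMSO serving as baseline.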

The target of test [3] is Hepatocyte nuclear factor 4-alpha (Homo sapiens) (UniProt P41235). As to the kind of experiment: ATG_HNF4a_TRANS: Attagene TRANS-FACTORIAL HepG2 Assay for human Hepatocyte Nuclear Factor 4 alpha (HNF4a) (AID 2282982; active = hit-call score of the fitted dose curve at least 0.9, where 1 is the maximum). Particulars: HepG2 HNF4a transactivation reporter, mRNA readout. The method in brief:
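HepG2 cells transiently transfected with multiplexed GAL4-UAS reporter units responsive to chimeric NR-GAL4 proteins; compound exposure 24 h. Reporter mRNA quantified by RT-PCR, 6-FAM labelling, HpaI digestion and capillary electrophoresis; gain of signal versus DMSO baseline.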

Test [4] can be described thus: ATG_M_32_TRANS: Attagene TRANS-FACTORIAL HepG2 Assay for M32 Transcription Factor (Internal Marker) (AID 2282984; active = hit-call score of the fitted dose curve at least 0.9, where 1 is the maximum). Particulars: HepG2 Attagene TRANS M32 internal marker reporter. The procedure, abridged:
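HepG2 cells transiently transfected with multiple GAL4-UAS reporter transcription units, dosed for 24 hours; reporter mRNA quantified by RT-PCR, 6-FAM primer extension, HpaI digestion and capillary electrophoresis. Gain-of-signal fitted versus DMSO baseline; internal background-control marker.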

Test [5] addresses Transcriptional activator Myb (Homo sapiens) (UniProt P10242). Description: ATG_Myb_CIS: Attagene CIS-FACTORIAL HepG2 Assay for human Myeloblastosis (Myb) Proto-Oncogene Transcription Factor (AID 2282986). To be noted: HepG2 Attagene CIS-FACTORIAL Myb reporter transcription; actives raise or lower the signal. The method in brief:
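Reporter transcript levels, quantified by fluorescent RT-PCR and capillary electrophoresis, serve as the read-out. Transfected HepG2 cells carrying cis-promoter reporter units are dosed for 24 hours, and curves are fitted bidirectionally against DMSO controls.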

Test [6] deals with Nuclear respiratory factor 1 (Homo sapiens) (UniProt Q16656). Description: ATG_NRF1_CIS: Attagene CIS-FACTORIAL HepG2 Assay for human Nuclear Respiratory Factor 1 (NRF1) Orphan Gene (AID 2282987). Particulars: HepG2 NRF1 cis-element reporter, Attagene multiplex; actives raise or lower the signal. The method in brief: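 Multiplexed cis-reporter assay, HepG2 cells, 24 h treatment. Total RNA → oligo(dT) RT → PCR with reporter-specific primers → 6-FAM primer extension → HpaI cut → CE. Bidirectional fit vs DMSO.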
Chain of Nuclear respiratory factor 1 (Homo sapiens) (Q16656 whole entry, looked up): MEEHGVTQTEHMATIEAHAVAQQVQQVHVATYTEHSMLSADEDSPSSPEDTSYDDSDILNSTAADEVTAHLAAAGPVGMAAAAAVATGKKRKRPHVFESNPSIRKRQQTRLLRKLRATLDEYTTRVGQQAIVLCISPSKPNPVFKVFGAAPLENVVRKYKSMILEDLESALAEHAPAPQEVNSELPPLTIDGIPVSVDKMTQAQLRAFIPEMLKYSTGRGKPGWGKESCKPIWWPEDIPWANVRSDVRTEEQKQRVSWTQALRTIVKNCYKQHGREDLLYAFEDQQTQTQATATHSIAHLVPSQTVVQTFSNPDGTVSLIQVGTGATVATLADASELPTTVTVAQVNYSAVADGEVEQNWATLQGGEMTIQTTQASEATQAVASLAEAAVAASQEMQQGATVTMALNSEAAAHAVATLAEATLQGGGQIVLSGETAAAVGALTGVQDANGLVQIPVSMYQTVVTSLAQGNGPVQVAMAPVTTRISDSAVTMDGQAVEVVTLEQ

Test [7] addresses Myc proto-oncogene protein (Homo sapiens) (UniProt P01106). As to the kind of experiment: ATG_Myc_CIS: Attagene CIS-FACTORIAL HepG2 Assay for human Myelocytomatosis (Myc) Proto-Oncogene Transcription Factor (AID 2282990). Particulars: HepG2, Attagene cis-reporter transcription factor activity; actives raise or lower the signal. The procedure, abridged:
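Multiplexed cis-reporter transcription in HepG2 cells after 24 h chemical treatment. Reporter mRNA measured by RT-PCR and capillary electrophoresis fluorescence; activity fitted bidirectionally against DMSO control.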

Test [8] in a line: ATG_NF_kB_CIS: Attagene CIS-FACTORIAL HepG2 Assay for human Nuclear Factor Kappa B (NF-kB) (AID 2282991). Particulars: HepG2 Attagene cis-factorial NF-kB reporter mRNA; actives raise or lower the signal. The method in brief:
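Transient MRTU transfection of human HepG2 liver cells → 24 h chemical exposure → total RNA, oligo(dT) RT → PCR, 6-FAM primer extension, HpaI digest 2 h 37 C → CE fragment analysis. Bidirectional fitting, DMSO negative control.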

Test [9] is described as follows: ATG_NRF2_ARE_CIS: Attagene CIS-FACTORIAL HepG2 Assay for human Nuclear Factor Erythroid 2 Related Factor 2 (NFR2) response to Antioxidant Response Elements (ARE) (AID 2282992). To be noted: HepG2 Attagene ARE/NRF2 reporter, transcription factor activity; actives raise or lower the signal. The procedure, abridged: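 Cis-factorial assay: transfected HepG2 reporter library, 24 h dosing, mRNA readout via RT-PCR/CE; DMSO-referenced bidirectional analysis.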

In test [10] the target is Oxysterols receptor LXR-alpha (Homo sapiens) (UniProt Q13133). Description: ATG_LXRa_TRANS: Attagene TRANS-FACTORIAL HepG2 Assay for human Liver X Receptor alpha (LXRa) (AID 2282980; active = hit-call score of the fitted dose curve at least 0.9, where 1 is the maximum). To be noted: HepG2 Attagene TRANS reporter, LXRa transactivation. The method in brief: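 Transient HepG2 transfectants, 24 h dosing, RT-PCR/CE mRNA reporter quantitation; gain-of-signal vs DMSO.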
Chain of Oxysterols receptor LXR-alpha (Homo sapiens) (Q13133 whole entry, looked up): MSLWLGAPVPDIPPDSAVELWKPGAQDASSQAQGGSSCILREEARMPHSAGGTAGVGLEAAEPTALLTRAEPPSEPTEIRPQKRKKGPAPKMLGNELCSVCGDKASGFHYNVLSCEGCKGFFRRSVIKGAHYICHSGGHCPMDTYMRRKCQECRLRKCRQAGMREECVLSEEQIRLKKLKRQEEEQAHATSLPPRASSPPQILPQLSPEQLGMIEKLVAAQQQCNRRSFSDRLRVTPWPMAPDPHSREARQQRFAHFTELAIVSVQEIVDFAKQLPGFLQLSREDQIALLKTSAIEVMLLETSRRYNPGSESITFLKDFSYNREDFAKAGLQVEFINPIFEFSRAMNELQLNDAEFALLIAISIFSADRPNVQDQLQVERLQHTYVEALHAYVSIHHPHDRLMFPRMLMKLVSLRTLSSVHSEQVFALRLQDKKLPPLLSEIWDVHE

In test [11] the target is Oxysterols receptor LXR-beta (Homo sapiens) (UniProt P55055). As to the kind of experiment: ATG_LXRb_TRANS: Attagene TRANS-FACTORIAL HepG2 Assay for human Liver X Receptor beta (LXRb) (AID 2282981; active = hit-call score of the fitted dose curve at least 0.9, where 1 is the maximum). Particulars: HepG2 Attagene TRANS GAL4-LXRb reporter, mRNA. The method in brief:
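HepG2 cells transiently transfected with multiple reporter transcription units carrying chimeric NR-Gal4 proteins acting on GAL4-UAS reporters; compound exposure 24 h. Reporter mRNA quantified by RT-PCR, 6-FAM labelling, HpaI digestion and capillary electrophoresis; gain of signal versus DMSO.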

Test [12] is described as follows: ATG_M_06_TRANS: Attagene TRANS-FACTORIAL HepG2 Assay for M06 Transcription Factor (Internal Marker) (AID 2282983; active = hit-call score of the fitted dose curve at least 0.9, where 1 is the maximum). Particulars: HepG2 Attagene TRANS M06 internal marker reporter. The method in brief: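 Measured by capillary electrophoresis of fluorescently labelled RT-PCR products, this endpoint reflects reporter mRNA in HepG2 cells harbouring exogenous NR-GAL4 reporter constructs after 24 h exposure, with DMSO as baseline.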

Test [13] has as its target Nuclear receptor subfamily 4 group A member 2 (Homo sapiens) (UniProt P43354). As to the kind of experiment: ATG_NURR1_TRANS: Attagene TRANS-FACTORIAL HepG2 Assay for human Nuclear Receptor Related Protein 1 (NURR1) (AID 2282985; active = hit-call score of the fitted dose curve at least 0.9, where 1 is the maximum). To be noted: HepG2 Attagene TRANS reporter, mRNA readout. The procedure, abridged: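 HepG2 cells transiently transfected with GAL4-UAS reporter units and chimeric NR-Gal4 constructs; chemical exposure 24 h. Reporter mRNA quantified by RT-PCR, fluorescent labelling and capillary electrophoresis; gain of signal fitted relative to DMSO baseline.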

Test [14] in a line: ATG_Oct_MLP_CIS: Attagene CIS-FACTORIAL HepG2 Assay for human Octamer-Binding Transcription Factor (Oct) (AID 2282993). To be noted: HepG2 Attagene cis-factorial Oct reporter, mRNA; actives raise or lower the signal. The method in brief:
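Using HepG2 cells bearing transfected cis-reporter constructs, mRNA induction was read after 24 h by fluorescent RT-PCR and capillary electrophoresis, with DMSO defining baseline for gain- or loss-of-signal fits.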

Test [15] deals with Cellular tumor antigen p53 (Homo sapiens) (UniProt P04637). Description: ATG_p53_CIS: Attagene CIS-FACTORIAL HepG2 Assay for human p53 Transcription Factor (AID 2282994). Particulars: HepG2 p53 cis-element reporter, Attagene mRNA; actives raise or lower the signal. The procedure, abridged:
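Using HepG2 hepatoma cells carrying cis-acting multiplexed reporters, mRNA induction is detected after a 24 h exposure. Gain- and loss-of-signal responses are fitted relative to DMSO-treated cells.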

Test [16] in a line: ATG_NFI_CIS: Attagene CIS-FACTORIAL HepG2 Assay for human Nuclear Factor I (NFI) (AID 2282989). Particulars: HepG2 cis-regulatory reporter, NFI response element transcription; actives raise or lower the signal. The procedure, abridged:
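Transfected HepG2 liver cells, exposed 24 h, supplied total RNA for oligo(dT) reverse transcription and reporter-specific PCR. Labelled, HpaI-cut fragments were sized by capillary electrophoresis; DMSO set the baseline for bidirectional fitting.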

A short description of test [17]: BSK_3C_TissueFactor: BioMAP Diversity Plus: 3C Assay for Tissue Factor Biomarker Activity (AID 2282997). Particulars: BioMAP 3C HUVEC, tissue factor biomarker readout; actives raise or lower the signal. The method in brief: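 Values derive from bidirectional curve fitting against DMSO of Tissue Factor ELISA signals, taken 24 h after dosing primary human umbilical vein endothelial cells.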

Test [18] can be described thus: BSK_3C_uPAR: BioMAP Diversity Plus: 3C Assay for Urokinase-type plasminogen activator receptor (uPAR) Biomarker Activity (AID 2282998). Particulars: BioMAP 3C HUVEC, uPAR biomarker ELISA; actives raise or lower the signal. The method in brief: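 In this endothelial cell-based assay, human umbilical vein primary cells were treated with chemicals and harvested at 24 h. uPAR was quantified using ELISA, with gains or losses fitted relative to DMSO controls.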
A general note: An ELISA detects its analyte on a solid surface through an enzyme-linked reagent.

A short description of test [19]: BSK_3C_VCAM1: BioMAP Diversity Plus: 3C Assay for Vascular cell adhesion molecule 1 (VCAM1) Biomarker Activity (AID 2282999). Particulars: BioMAP 3C HUVEC, VCAM1 ELISA, cytokine-stimulated; actives raise or lower the signal. The method in brief: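 Human umbilical vein endothelial cells were dosed with compound for 24 h, after which cell-surface VCAM-1 was quantified by ELISA. Bidirectional curve fitting used DMSO as negative control and activity baseline.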

Test [20] in a line: BSK_4H_Eotaxin3: BioMAP Diversity Plus: 4H Assay for Eotaxin 3 Biomarker Activity (AID 2283000).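 Also: CCL26 protein level quantified by ELISA in parallel with SRB cytotoxicity check.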 To be noted: primary human endothelial cells (HUVEC); actives raise or lower the signal. The method in brief:
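Endothelial primary cells (human umbilical vein) exposed to compound for 24 h. ELISA detection of Eotaxin-3.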

Chain of Cellular tumor antigen p53 (Homo sapiens) (P04637 whole entry, looked up): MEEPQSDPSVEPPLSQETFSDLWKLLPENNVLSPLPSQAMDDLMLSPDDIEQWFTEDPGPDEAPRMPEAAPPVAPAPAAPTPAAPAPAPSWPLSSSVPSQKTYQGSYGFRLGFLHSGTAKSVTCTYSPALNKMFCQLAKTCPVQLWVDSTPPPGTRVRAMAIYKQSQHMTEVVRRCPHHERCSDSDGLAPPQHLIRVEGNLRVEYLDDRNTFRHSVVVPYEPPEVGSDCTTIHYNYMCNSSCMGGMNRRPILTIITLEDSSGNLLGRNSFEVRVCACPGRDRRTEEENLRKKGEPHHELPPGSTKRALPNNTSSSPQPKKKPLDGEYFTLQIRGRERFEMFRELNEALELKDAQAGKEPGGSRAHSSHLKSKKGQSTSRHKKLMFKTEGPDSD
Chain of Myc proto-oncogene protein (Homo sapiens) (P01106 whole entry, looked up): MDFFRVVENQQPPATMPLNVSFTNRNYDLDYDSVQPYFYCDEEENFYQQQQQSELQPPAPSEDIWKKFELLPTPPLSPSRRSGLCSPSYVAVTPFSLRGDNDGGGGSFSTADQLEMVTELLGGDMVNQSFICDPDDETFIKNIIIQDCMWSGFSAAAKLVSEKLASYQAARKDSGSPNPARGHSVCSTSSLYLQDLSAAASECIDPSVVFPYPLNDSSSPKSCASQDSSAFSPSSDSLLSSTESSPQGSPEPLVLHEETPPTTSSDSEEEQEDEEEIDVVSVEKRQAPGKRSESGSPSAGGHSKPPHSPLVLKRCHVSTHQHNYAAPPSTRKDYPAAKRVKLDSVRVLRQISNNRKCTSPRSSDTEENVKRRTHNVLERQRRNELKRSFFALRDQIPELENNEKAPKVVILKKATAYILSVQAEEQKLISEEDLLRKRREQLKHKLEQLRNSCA
Chain of Transcriptional activator Myb (Homo sapiens) (P10242 whole entry, looked up): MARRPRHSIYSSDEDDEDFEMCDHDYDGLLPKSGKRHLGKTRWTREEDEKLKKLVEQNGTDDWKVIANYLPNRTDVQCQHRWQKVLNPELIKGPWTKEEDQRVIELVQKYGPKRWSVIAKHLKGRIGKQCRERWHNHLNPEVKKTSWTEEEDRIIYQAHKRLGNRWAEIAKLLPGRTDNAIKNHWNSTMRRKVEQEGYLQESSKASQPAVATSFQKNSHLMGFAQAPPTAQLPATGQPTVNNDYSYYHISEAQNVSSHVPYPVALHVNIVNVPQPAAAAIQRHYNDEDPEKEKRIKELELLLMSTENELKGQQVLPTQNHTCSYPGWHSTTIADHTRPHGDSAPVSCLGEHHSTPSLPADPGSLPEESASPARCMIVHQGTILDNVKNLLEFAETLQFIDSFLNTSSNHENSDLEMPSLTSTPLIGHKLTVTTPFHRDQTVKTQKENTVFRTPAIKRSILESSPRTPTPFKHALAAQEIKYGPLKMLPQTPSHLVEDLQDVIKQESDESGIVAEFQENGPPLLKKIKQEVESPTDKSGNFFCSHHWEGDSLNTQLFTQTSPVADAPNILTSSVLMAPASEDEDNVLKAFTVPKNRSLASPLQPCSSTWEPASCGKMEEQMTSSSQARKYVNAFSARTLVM
Chain of Glucocorticoid receptor (Homo sapiens) (P04150 whole entry, looked up, the tested form may be a part): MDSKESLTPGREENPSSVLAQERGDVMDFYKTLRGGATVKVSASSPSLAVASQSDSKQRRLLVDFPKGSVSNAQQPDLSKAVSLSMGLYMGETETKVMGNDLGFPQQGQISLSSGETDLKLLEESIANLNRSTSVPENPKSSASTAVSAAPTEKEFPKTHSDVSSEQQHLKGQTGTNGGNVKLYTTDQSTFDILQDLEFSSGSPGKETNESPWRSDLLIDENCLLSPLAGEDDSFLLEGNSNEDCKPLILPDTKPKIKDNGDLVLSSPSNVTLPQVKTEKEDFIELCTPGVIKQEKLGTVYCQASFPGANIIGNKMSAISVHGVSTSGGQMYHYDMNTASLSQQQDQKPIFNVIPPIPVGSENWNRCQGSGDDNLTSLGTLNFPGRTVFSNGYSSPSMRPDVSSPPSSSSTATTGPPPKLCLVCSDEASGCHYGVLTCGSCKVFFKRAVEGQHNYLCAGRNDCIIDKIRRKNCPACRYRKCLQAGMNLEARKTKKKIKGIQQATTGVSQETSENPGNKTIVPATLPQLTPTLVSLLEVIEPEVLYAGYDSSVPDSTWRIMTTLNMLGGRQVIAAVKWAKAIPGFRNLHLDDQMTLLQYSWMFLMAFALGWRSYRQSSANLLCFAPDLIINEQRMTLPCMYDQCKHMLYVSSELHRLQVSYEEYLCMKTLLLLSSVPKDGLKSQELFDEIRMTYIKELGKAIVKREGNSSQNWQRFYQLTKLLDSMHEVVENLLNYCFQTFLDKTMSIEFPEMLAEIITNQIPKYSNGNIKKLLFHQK
Chain of Hepatocyte nuclear factor 4-alpha (Homo sapiens) (P41235 whole entry, looked up, the tested form may be a part): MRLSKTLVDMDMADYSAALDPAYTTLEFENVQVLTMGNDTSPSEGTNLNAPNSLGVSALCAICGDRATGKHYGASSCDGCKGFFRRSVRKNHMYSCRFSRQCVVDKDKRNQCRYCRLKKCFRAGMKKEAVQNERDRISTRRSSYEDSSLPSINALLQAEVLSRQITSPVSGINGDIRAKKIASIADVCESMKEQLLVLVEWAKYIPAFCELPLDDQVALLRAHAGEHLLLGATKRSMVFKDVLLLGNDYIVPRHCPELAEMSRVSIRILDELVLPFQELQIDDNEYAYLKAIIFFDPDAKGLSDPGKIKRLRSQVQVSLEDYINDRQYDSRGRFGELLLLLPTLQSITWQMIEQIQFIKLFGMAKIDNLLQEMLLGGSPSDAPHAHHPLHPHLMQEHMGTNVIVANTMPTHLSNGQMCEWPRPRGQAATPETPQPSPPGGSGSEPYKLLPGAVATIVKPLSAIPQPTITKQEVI
Chain of Bile acid receptor (Homo sapiens) (Q96RI1 whole entry, looked up, the tested form may be a part): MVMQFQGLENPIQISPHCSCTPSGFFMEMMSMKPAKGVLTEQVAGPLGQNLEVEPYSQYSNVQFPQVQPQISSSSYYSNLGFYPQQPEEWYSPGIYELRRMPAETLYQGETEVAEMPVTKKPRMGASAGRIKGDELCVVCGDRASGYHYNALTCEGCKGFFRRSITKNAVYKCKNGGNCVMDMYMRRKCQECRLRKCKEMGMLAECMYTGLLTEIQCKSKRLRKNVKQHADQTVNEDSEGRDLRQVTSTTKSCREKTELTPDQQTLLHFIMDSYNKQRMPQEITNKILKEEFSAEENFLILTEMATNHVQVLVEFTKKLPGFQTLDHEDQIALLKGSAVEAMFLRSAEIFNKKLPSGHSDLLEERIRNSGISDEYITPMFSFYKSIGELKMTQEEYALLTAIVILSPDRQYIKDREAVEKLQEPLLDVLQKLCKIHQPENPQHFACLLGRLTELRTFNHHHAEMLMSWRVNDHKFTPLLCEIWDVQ
Chain of Nuclear receptor subfamily 4 group A member 2 (Homo sapiens) (P43354 whole entry, looked up, the tested form may be a part): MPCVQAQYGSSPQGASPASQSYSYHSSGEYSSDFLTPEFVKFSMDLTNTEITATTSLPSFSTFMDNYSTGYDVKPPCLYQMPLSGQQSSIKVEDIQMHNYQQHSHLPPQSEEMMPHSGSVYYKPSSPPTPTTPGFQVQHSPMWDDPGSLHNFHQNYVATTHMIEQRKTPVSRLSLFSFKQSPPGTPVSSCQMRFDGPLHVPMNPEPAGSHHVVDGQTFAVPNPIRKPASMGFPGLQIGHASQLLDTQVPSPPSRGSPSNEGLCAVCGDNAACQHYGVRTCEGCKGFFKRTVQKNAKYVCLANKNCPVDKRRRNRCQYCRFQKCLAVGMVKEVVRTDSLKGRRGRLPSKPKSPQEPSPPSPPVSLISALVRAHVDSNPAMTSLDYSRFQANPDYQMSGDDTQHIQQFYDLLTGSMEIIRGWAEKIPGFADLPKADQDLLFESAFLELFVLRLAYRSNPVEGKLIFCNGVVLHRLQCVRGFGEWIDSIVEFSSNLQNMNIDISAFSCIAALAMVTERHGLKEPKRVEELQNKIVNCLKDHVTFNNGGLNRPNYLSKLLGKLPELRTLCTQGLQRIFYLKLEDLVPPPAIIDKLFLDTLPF

With `CSc1nnc(C(C)(C)C)c(=O)[nH]1`, the call in [1], in test [2], in test [3], in test [4], in test [5] and in [6] was inactive. Besides, the outcome in test [7], in test [8] and in test [9] was inactive.

For `CCC(=O)/C=C/C1C(C)=CCCC1(C)C` (centres undefined), the call in test [1], in test [2], in [10], in test [11], in test [3] and in [12] was inactive. Also, the outcome in test [4], in test [13], in [5], in test [6], in [7] and in test [14] was inactive. Moreover, the outcome in test [15] was inactive. Further, the AC50 in [9] is 40.4 µM (active).

With `CC1(C)CCC(C)(C)c2cc(C(=O)Nc3ccc(C(=O)O)cc3)ccc21`, the molecule was classed as inactive in test [1], in test [11], in [12], in test [4], in test [16] and in test [7]. The outcome in test [8] and in test [9] was inactive. Further, the AC50 was 13 µM (active) in [2], 93.6 µM (active) in test [6], 100 µM (active) in test [14] and 55.1 µM (active) in test [15].

`CC(=O)OCc1ccc2c(c1)OCO2`: the molecule was called inactive in test [1], in test [2], in test [10], in test [12], in test [4] and in test [6]. For the same molecule, the molecule was classed as inactive in test [7] and in [14].

Regarding `CCc1c(C)cc(N)c(CC)c1N`, the result in [1], in test [2], in [3], in test [4], in [13] and in [5] was inactive. The call in [16], in [7], in test [8], in test [9], in test [14] and in test [15] was inactive. The result in [17], in [18], in [19] and in test [20] was inactive.

Broadly, the AC50 is the midpoint of the concentration-response curve, whichever way the signal moves.
